Experimental findings from PubChem BioAssay (NCATS) are described below.

Inconclusive results are not listed. Calls of active or inactive are those of the source. Unless noted, the call rests on the fitted dose curve; in most records, active means well fitted curve in the direction sought with a large enough effect; inconclusive means small, poorly fitted or top-dose-only effect, or another doubt; inactive means no such curve, though single readings can be large; an effect the other way counts as inactive or inconclusive.

Assay [1] can be described thus: qHTS Assay for Lipid Storage Modulators (AID 1519; calls by dose curve; on activity change, negative = inhibition: on the % scale 0 is the no-effect control and ±100 the full control effect). To be noted: Drosophila S3 cells, BODIPY lipid droplet/cell ratio, laser cytometry, cells loaded with oleic acid; for activity change, negative = inhibition: at 25.7 µM (top of the series). Summed up:
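Cells seeded at 5,000 per well were treated with compounds over a concentration series and loaded with oleic acid (400 uM, as added). Lipid droplet fluorescence (488 nm excitation, 500-530 nm channel) was read by laser-scanning cytometry and normalized to 20 uM Triacsin C.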
A general note: In qHTS, concentration-response curves come from the screen itself.

The target in assay [2] is Ubiquitin carboxyl-terminal hydrolase 1 (Homo sapiens) (UniProt O94782). Description: Inhibitors of USP1/UAF1: Pilot qHTS (AID 504865).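 Further: rhodamine fluorescence freed from ubiquitin-rhodamine substrate followed over time; top concentration of the series differs between compounds; on the % scale 0 is the no-effect control and ±100 the full control effect; nearly all actives have a fitted effect of over 35% in size.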 To be noted: purified USP1/UAF1, Ub-rhodamine cleavage fluorescence; series mostly up to 114 µM. Summed up:
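In 50mM HEPES pH 7.8 containing 0.5mM EDTA, 1mM TCEP, 0.1 mg/ml BSA and 0.01% Tween-20, 1nM USP1/UAF1 is exposed to compound for 15 min, then Ub-Rho (150nM final) is added and fluorescence is read over time.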

Assay [3] addresses ATP-dependent 6-phosphofructokinase (Trypanosoma brucei brucei) (UniProt O15648). As to the kind of experiment: qHTS Assay to Find Inhibitors of T. brucei phosphofructokinase: hit validation (AID 492961). Further: on the % scale 0 is the no-effect control and ±100 the full control effect. The conditions noted are these: T. brucei PFK, ADP-Glo luminescence; series mostly up to 24.3 µM. In outline: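 Luminescence from ADP-Glo reports ADP generated as T. brucei PFK (1.25 nM) phosphorylates 0.5 mM fructose-6-phosphate using 0.1 mM ATP. Reactions ran 45 min at room temperature, pH 8.0.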

Assay [4] concerns the target Luciferin 4-monooxygenase (Photinus pyralis) (UniProt P08659). As to the kind of experiment: Biochemical firefly luciferase enzyme assay for NPC (AID 624030).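 Further: purified P. pyralis luciferase at 10 nM with luciferin and ATP substrate; 0% = DMSO and -100% = full luciferase inhibition by PTC124 control; nearly all actives have a fitted effect of over 70% in size.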 The conditions noted are these: purified P. pyralis luciferase, luminescence, 5 min; series mostly up to 24.9 µM. In outline:
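Purified P. pyralis luciferase at 10 nM in 50 mM Tris Acetate (final), luminescence read within 5 minutes of enzyme addition to compounds. Activity normalised to PTC124 versus DMSO; concentration-response curves classed by r2, magnitude and activity.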

Assay [5] is described as follows: qHTS profiling for inhibitors of Plasmodium falciparum proliferation (AID 504749).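 Further: 0% = DMSO vehicle and full inhibition = artemisinin control; nearly all actives have a fitted effect of over 60% in size.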 The conditions noted are these: P. falciparum in erythrocytes, SYBR Green DNA, 72 h, at 12.8 µM (top of the series). In outline: (§1)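 Readout was DNA-dye fluorescence from lysed cultures, ex 485/em 535 nm. Parasitized red cells had grown 72 h with compound; data scaled between 0.29 uM artemisinin and DMSO wells and corrected using vehicle-only plates.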

A further assay concerns 3D7. The description is as above. The conditions noted are these: P. falciparum in erythrocytes, SYBR Green DNA, 72 h; series mostly up to 12.8 µM. In outline: as §1
In a further assay the test system is C2A. Described as above. To be noted: P. falciparum in erythrocytes, SYBR Green DNA, 72 h; series mostly up to 12.8 µM. Summed up:
as §1

A further assay deals with CP201. The assay is described as above. The conditions noted are these: P. falciparum in erythrocytes, SYBR Green DNA, 72 h; series mostly up to 12.8 µM. In outline: as §1
The next assay concerns CP237. The description is as above. The conditions noted are these: P. falciparum in erythrocytes, SYBR Green DNA, 72 h; series mostly up to 12.8 µM. Summed up: as §1
In the next assay the test system is CP252. The assay is described as above. To be noted: P. falciparum in erythrocytes, SYBR Green DNA, 72 h; series mostly up to 12.8 µM. In outline:
as §1

The subject of a further assay is CP262. The description is as above. To be noted: P. falciparum in erythrocytes, SYBR Green DNA, 72 h; series mostly up to 12.8 µM. In outline:
as §1

Another assay has as its system CP268. The assay is described as above. To be noted: P. falciparum in erythrocytes, SYBR Green DNA, 72 h; series mostly up to 12.8 µM. In outline: as §1
A further assay relates to CP305. Described as above. To be noted: P. falciparum in erythrocytes, SYBR Green DNA, 72 h; series mostly up to 12.8 µM. Summed up:
as §1

For a further assay, the system named is CP315. The assay is described as above. The conditions noted are these: P. falciparum in erythrocytes, SYBR Green DNA, 72 h; series mostly up to 12.8 µM. In outline: as §1
The next assay has as its system CP329. The description is as above. To be noted: P. falciparum in erythrocytes, SYBR Green DNA, 72 h; series mostly up to 12.8 µM. In outline:
as §1

The test system of the next assay is HB3. The assay is described as above. To be noted: P. falciparum in erythrocytes, SYBR Green DNA, 72 h; series mostly up to 12.8 µM. In outline:
as §1

The subject of a further assay is JCK. The description is as above. The conditions noted are these: P. falciparum in erythrocytes, SYBR Green DNA, 72 h; series mostly up to 12.8 µM. Summed up: as §1
Another assay has as its system PAD. The description is as above. The conditions noted are these: P. falciparum in erythrocytes, SYBR Green DNA, 72 h; series mostly up to 12.8 µM. In outline:
as §1

The next assay deals with PC49. Described as above. To be noted: P. falciparum in erythrocytes, SYBR Green DNA, 72 h; series mostly up to 12.8 µM. In outline: as §1
For another assay, the system named is CP211. The description is as above. The conditions noted are these: P. falciparum in erythrocytes, SYBR Green DNA, 72 h; series mostly up to 12.8 µM. In outline: as §1
Setting [6] is: measured here: cell count channel max response.
Where [7] appears, read: measured here: lipid channel max response.

ATP-dependent 6-phosphofructokinase (Trypanosoma brucei brucei), sequence (O15648 whole entry, looked up): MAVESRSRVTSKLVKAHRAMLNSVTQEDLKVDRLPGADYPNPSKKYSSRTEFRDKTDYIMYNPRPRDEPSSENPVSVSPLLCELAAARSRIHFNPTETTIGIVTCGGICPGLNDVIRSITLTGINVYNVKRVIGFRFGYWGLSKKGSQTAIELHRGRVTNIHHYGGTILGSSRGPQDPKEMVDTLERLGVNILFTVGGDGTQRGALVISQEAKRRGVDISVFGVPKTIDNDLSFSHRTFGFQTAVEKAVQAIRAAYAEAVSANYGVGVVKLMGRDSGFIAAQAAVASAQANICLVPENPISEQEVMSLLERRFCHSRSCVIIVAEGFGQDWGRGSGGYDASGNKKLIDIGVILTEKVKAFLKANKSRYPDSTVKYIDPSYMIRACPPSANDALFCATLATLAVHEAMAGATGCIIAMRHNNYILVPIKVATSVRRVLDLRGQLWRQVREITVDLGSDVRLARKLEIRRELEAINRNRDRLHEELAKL
Luciferin 4-monooxygenase (Photinus pyralis), sequence (P08659 whole entry, looked up): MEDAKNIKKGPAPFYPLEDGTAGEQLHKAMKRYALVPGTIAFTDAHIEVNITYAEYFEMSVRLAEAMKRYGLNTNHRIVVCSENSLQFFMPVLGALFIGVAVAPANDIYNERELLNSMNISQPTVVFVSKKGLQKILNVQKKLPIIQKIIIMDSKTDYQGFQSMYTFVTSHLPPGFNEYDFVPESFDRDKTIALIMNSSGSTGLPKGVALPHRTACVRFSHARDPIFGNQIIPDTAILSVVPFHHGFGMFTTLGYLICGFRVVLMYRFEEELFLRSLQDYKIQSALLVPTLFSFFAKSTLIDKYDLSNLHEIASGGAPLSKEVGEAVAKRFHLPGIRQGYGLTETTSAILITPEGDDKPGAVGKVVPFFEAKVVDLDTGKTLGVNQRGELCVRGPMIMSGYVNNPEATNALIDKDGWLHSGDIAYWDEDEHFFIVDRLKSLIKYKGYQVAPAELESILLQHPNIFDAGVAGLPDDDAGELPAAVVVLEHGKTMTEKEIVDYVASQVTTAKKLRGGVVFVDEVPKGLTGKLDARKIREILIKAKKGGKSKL
Ubiquitin carboxyl-terminal hydrolase 1 (Homo sapiens), sequence (O94782 whole entry, looked up): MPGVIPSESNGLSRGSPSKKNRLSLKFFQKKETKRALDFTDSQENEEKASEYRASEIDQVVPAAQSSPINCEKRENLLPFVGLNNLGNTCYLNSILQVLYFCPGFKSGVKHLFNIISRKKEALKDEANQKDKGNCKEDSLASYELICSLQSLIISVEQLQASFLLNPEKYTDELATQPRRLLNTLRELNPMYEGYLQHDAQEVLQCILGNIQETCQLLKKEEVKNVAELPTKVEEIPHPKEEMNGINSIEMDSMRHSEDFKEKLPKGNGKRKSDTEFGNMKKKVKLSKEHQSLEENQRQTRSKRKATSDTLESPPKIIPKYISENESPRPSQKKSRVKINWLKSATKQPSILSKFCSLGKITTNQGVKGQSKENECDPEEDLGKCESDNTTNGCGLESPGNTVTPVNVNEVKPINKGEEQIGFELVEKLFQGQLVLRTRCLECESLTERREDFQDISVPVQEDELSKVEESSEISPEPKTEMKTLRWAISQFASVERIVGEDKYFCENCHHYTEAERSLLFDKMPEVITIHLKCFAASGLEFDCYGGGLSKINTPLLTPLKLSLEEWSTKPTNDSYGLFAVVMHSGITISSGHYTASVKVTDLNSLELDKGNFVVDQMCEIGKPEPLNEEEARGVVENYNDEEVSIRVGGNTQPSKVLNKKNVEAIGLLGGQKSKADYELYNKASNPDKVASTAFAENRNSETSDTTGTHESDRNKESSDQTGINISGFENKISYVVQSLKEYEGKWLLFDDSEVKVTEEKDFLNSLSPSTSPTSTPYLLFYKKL

`CC[C@]1(c2ccccc2)NC(=O)N(C)C1=O`: the activity change, negative = inhibition in assay [1] was 0.43% (inactive). The max response stood at 11.1% in assay [1] (setting [6]) and 11.3% in assay [1] (setting [7]). In assay [2], the Potency entry is “inactive”.
Turning to `CC1=C(C(=O)O)N2C(=O)[C@@H](NC(=O)[C@@H](N)c3ccc(O)cc3)[C@@H]2SC1`, the activity change, negative = inhibition in assay [1] is 1.21% (inactive). The max response in assay [1] (setting [6]) is -1.1%; in assay [1] (setting [7]), -2.01%. Besides, the compound was classed as inactive in assay [3]. Also, the Potency result (in assay [2]; in assay [4]; with 3D7; with C2A; in the assay on CP201; in the assay on CP237) was “inactive” in each case. Moreover, the Potency result with CP252, with CP262, in the assay with CP268, with CP305, with CP315 and in the assay on CP329 was “inactive” in each case. The Potency result with HB3, in the assay on JCK, with PAD and with PC49 was “inactive” in each case. Besides, the activity, negative = inhibition in assay [5] (parasite line A) was 9.01% (inactive); in [5] (parasite line B) it was 1.57% (inactive).
In the case of `CC1(C)[C@@H](OC(=O)CCC(=O)O)CC[C@@]2(C)[C@H]1CC[C@@]1(C)[C@H]2C(=O)C=C2[C@H]3C[C@](C)(C(=O)O)CC[C@]3(C)CC[C@@]21C`, in assay [1], the activity change, negative = inhibition was -0.623% (inactive). In addition, the max response in assay [1] (setting [6]) is -1.7%; in assay [1] (setting [7]) it was -2.85%. For the same compound, the compound was called inactive in assay [3]. Besides, the Potency entry (in assay [2]; in assay [4]; with 3D7; in the assay with C2A; in the assay on CP201; in the assay with CP211) was “inactive” in each case. In addition, the Potency result with CP237, with CP252, in the assay on CP262, with CP268, in the assay on CP305 and in the assay on CP315 was “inactive” throughout. Further, the Potency result in the assay with CP329, in the assay with HB3, with JCK, with PAD and in the assay on PC49 was “inactive” in each case. For the same compound, the activity, negative = inhibition was -5.96% (inactive) in assay [5] (parasite line A) and 13.4% (inactive) in [5] (parasite line B).
For the compound `OCCOCCN1CCN([C@@H](c2ccccc2)c2ccc(Cl)cc2)CC1`, in assay [1], the activity change, negative = inhibition was -0.885% (inactive). Further, the max response in [1] (setting [6]) was 8.41%; in assay [1] (setting [7]), 6.93%. Moreover, the Potency result in assay [2] is “inactive”.
On to `CO[C@@H]1C=CO[C@]2(C)Oc3c(C)c(O)c4c(O)c(c(C=NN5CCN(C)CC5)c(O)c4c3C2=O)NC(=O)C(C)=CC=C[C@H](C)[C@H](O)[C@H](C)[C@H](O)[C@H](C)[C@H](OC(C)=O)[C@H]1C`, for which the activity change, negative = inhibition in [1] is -0.87% (inactive). Also, the max response in [1] (setting [6]) was -4.36%; in assay [1] (setting [7]), -4.23%.
As to `O=C(O)COCCN1CCN([C@@H](c2ccccc2)c2ccc(Cl)cc2)CC1`, the activity change, negative = inhibition in assay [1] is 0.348% (inactive). For the same compound, the max response in assay [1] (setting [6]) is -9.07%; in assay [1] (setting [7]) it was -7.35%. Further, the Potency result (in [4]; in the assay with 3D7; in the assay with C2A; in the assay with CP201; with CP211; in the assay with CP237) was “inactive” throughout. The Potency entry with CP252, with CP262, in the assay with CP268, with CP305, with CP315 and with CP329 was “inactive” each time. Further, the Potency result in the assay on JCK, with PAD and in the assay on PC49 was “inactive” each time. Further, the activity, negative = inhibition in [5] (parasite line A) was -5.9% (inactive); in assay [5] (parasite line B) it was 11.4% (inactive).
In the case of `N[C@H](Cc1cc(I)c(Oc2ccc(O)c(I)c2)c(I)c1)C(=O)O`, the activity change, negative = inhibition in assay [1] was -1.62% (inactive). The results for the max response in assay [1] (setting [6]) and in assay [1] (setting [7]) were 8.52% and 3.42%, respectively.
With `Cc1cccc(CN2CCN([C@@H](c3ccccc3)c3ccc(Cl)cc3)CC2)c1`, the activity change, negative = inhibition in assay [1] is -11.4% (inactive). Besides, the max response is -11.7% in [1] (setting [6]) and -24.7% in assay [1] (setting [7]). The compound was called inactive in assay [3]. Further, the Potency entry (in assay [4]; with C2A; in the assay on CP201; with CP211; with CP237; in the assay on CP252) was “inactive” each time. Moreover, the Potency entry in the assay with CP262, in the assay with CP268, with CP305, in the assay on CP315, in the assay on CP329 and in the assay on JCK was “inactive” throughout. Also, the Potency result in the assay on PC49 was “inactive”.
